PubChem BioAssay (NCI)
This is part of a sample that, as a whole, favours compounds with a hit. Of some 79,000 tested, about 15% had one in any assay. Unmarked numbers belong to inactive results. Calls of active or inactive are those of the source. No stated cut-off is given here; in the data, active means growth inhibition above about 70%; inactive means the rest.

Key:
[1] = NCI Yeast Anticancer Drug Screen. Data for the rad50 strain (AID 155);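 further: 0% = growth of vehicle-only cultures of the same strain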; conditions: S. cerevisiae rad50 strain growth inhibition, stronger effect = higher value
Method in brief: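 Genetically altered yeast (DNA repair pathway); compound treatment; growth inhibition vs vehicle ctrl.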

[2] = NCI Yeast Anticancer Drug Screen. Data for the mec2-1 strain (AID 157); conditions: S. cerevisiae mec2-1 strain, stronger effect = higher value
Method in brief: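 Mutant yeast (mec2-1) grown with compound; growth inhibition relative to vehicle control reported.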

[3] = NCI Yeast Anticancer Drug Screen. Data for the sgs1 mgt1 strain (AID 161);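 further: 0% = growth of cultures given vehicle only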; conditions: S. cerevisiae sgs1 mgt1 strain, stronger effect = higher value
Method in brief: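 Compounds are added to genetically altered yeast, and growth is compared with cultures given vehicle alone to give percent inhibition.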

[4] = NCI Yeast Anticancer Drug Screen. Data for the cln2 rad14 strain (AID 165);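 further: 0% = growth equal to vehicle treated cultures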; conditions: S. cerevisiae cln2 rad14 strain, stronger effect = higher value
Method in brief: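 Readout is yeast growth inhibition versus vehicle-treated controls, using a strain with cln2 and rad14 alterations exposed to compound.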

[5] = NCI Yeast Anticancer Drug Screen. Data for the bub3 strain (AID 167); conditions: S. cerevisiae bub3 mutant strain, stronger effect = higher value
Method in brief: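 Yeast carrying a defined mutation is treated with each compound, and growth is compared with that of vehicle-exposed cells to give inhibition.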

[6] = NCI Yeast Anticancer Drug Screen. Data for the mlh1 rad18 strain (AID 175); conditions: S. cerevisiae mlh1 rad18 strain growth inhibition, stronger effect = higher value
Method in brief: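 Genetically defined yeast (DNA repair-deficient) exposed to compounds; growth inhibition determined relative to vehicle.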

[7] = at 5.0 µM (retest, dose inferred, filed as 0.5)
[8] = at 50.0 µM (retest, dose inferred, filed as 5.0)

Row | SMILES | growth inhibition [1, 7] [%] | growth inhibition [1, 8] | growth inhibition ([1]; at 50.0 µM) | growth inhibition [2, 7] [%] | growth inhibition [2, 8] | growth inhibition ([2]; at 50.0 µM) | growth inhibition [3, 7] [%] | growth inhibition [3, 8] | growth inhibition ([3]; at 50.0 µM) | growth inhibition [4, 7] [%] | growth inhibition [4, 8] | growth inhibition ([4]; at 50.0 µM) | growth inhibition [5, 7] [%] | growth inhibition [5, 8] | growth inhibition ([5]; at 50.0 µM) | growth inhibition [6, 7] [%] | growth inhibition [6, 8] | growth inhibition ([6]; at 50.0 µM)
1 | CCCCOCN(CC(CC)CCCC)CC(CC)CCCC (stereo not given) | 4 | 15% | 26% | 3 | 14% | 12.8% | 1 | 29% | 73.4% (active) | 4 | 10% | 5.3% | 1 | 20% | 18.9% | -4 | 37% | 52.1%
2 | COc1ccc([N+](=O)[O-])cc1NC(=O)Nc1ccc(C(=O)OCC(C)C)cc1 | 11 | 36% | 48.8% | 3 | 53% | 70.2% (active) | 3 | 48% | 68.2% | -10 | 56% | 57% | -5 | 47% | 45.3% | 13 | 3% | 74.9% (active)
3 | COC(=O)c1nc(N)nc(C(=O)OC)c1C(=O)c1ccccc1 | 0 | 21% | -32.9% | 22 | -5% | -13.3% | 30 | 20% | -29.4% | -13 | 1% | 42.7% | -3 | 0% | -24.6% | -2 | -5% | 0%
4 | O=C(O)CN1CCNCCN(CC(=O)O)CCNCC1 | 66 | 94% (active) | 50.7% | 59 | 93% (active) | 76.1% (active) | 56 | 94% (active) | 69.8% | 25 | 85% (active) | 54.8% | 60 | 95% (active) | 56.2% | 66 | 94% (active) | 56%
5 | OC(C1CCC=NN1C(O)(C(F)(F)F)C(F)(F)F)(C(F)(F)F)C(F)(F)F (stereo not given) | 8 | 86% (active) | 89.7% (active) | -3 | 71% (active) | 83.1% (active) | -2 | 69% | 87.7% (active) | 12 | 58% | 78.8% (active) | -6 | 78% (active) | 92.5% (active) | 9 | 87% (active) | 94% (active)
6 | O=c1c(-c2ccccc2)c(-c2ccccc2)c1=O | -98 | 84% (active) | 97.7% (active) | -37 | 89% (active) | 96.2% (active) | -36 | 77% (active) | 63.1% | -49 | 76% (active) | 95.3% (active) | -38 | 84% (active) | 96.8% (active) | -85 | 69% | 85.5% (active)
7 | CCC(c1ccc(OC)cc1)C(CC)c1ccc(O)c(CN(C)C)c1 (stereo not given) | -2 | 39% | 60.1% | 0 | 38% | 27.1% | -4 | 86% (active) | 72.9% (active) | -1 | 41% | 38.3% | 4 | 50% | 49% | 3 | 84% (active) | 83.5% (active)
8 | CN(C)C(=S)/N=c1\ss/c(=N\C(=S)N(C)C)n1-c1ccc(Cl)cc1 | 9 | 9% | 94.2% (active) | 14 | -7% | 92.1% (active) | 7 | 13% | 95.7% (active) | 5 | -10% | 72.3% (active) | 3 | -2% | 90% (active) | 8 | 29% | 96.2% (active)
9 | CCn1c(C)cc(=O)n1-c1ccc([N+](=O)[O-])cc1 | -160 | -148% | 51.1% | -45 | -50% | 17.4% | -60 | -48% | 25.4% | -64 | -69% | 24% | -71 | -78% | 50.1% | -146 | -110% | 68.9%
10 | CC(O)c1cccnc1 (stereo not given) | 11 | -8% | 65.5% | 10 | 1% | 49.6% | 4 | -1% | 20% | 20 | 41% | 58.1% | -6 | 47% | 28.6% | -9 | 51% | 66%
